# In the supplement of paper PMC8728848:
# About 410 targets per protein were measured; listed, in parts, are those with the strongest signals and a random draw of the rest.
# B1: Pp2-A2 (Arabidopsis thaliana), Q07098 (protein)
# chain: MPSNGDLDRQIEQLMECKPLSEADVRTLCDQARAILVEEYNVQPVKCPVTVCGDIHGQFYDLIELFRIGGNAPDTNYLFMGDYVDRGYYSVETVSLLVALKVRYRDRLTILRGNHESRQITQVYGFYDECLRKYGNANVWKYFTDLFDYLPLTALIESQVFCLHGGLSPSLDTLDNIRSLDRIQEVPHEGPMCDLLWSDPDDRCGWGISPRGAGYTFGQDIAAQFNHNNGLSLISRAHQLVMEGFNWCQDKNVVTVFSAPNYCYRCGNMAAILEIGENMEQNFLQFDPAPRQVEPDTTRKTPDYFL
# B2: DC-SIGN (Canis lupus), XP_853402 (protein)
# chain: AGLCRPCPWKWELFQESCYFFSQTQNTWKESISACQNLRAQLVIINSTEEQKFLKSWNTRNNQRTWIGLSDHHNEGSWKWVDNTPLQLSFWKEGEPNNHGDEDCVELYSDGWNDNRCSTENFWICKKPSSPCPGPGLNDIFEAQKIEWHE
# What was measured:
# Assay in all cases: glycan array binding signal (z-score within array); higher = stronger binding
# Conditions in all cases: glycan notation: IUPAC condensed, linker removed
# [1] = target: Fuc(a1-2)Gal(b1-3)[Fuc(a1-4)]GlcNAc(b1-2)Man(a1-3)[Fuc(a1-2)Gal(b1-3)[Fuc(a1-4)]GlcNAc(b1-2)Man(a1-6)]Man(b1-4)GlcNAc(b1-4)GlcNAc
# Method in brief: (§1)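 Negative Z-scores can be read as non-binding. The Z-score is calculated within each array and then averaged across arrays of one protein sequence at different concentrations or buffers and across linkers. Arrays, 3228 in all, were curated from the Consortium for Functional Glycomics database and kept only where the protein sequence was available.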
# [2] = target: Fuc(a1-2)[Gal(a1-3)]Gal(b1-4)GlcNAc
# Method in brief: as §1
# [3] = target: Fuc(a1-2)[GalNAc(a1-3)]Gal(b1-3)GalNAc(a1-3)[Fuc(a1-2)]Gal(b1-4)GlcNAc
# Method in brief: as §1
# [4] = target: Fuc(a1-3)[Gal(b1-4)]GlcNAc(b1-6)[Gal(b1-3)GlcNAc(b1-3)]Gal(b1-4)Glc
# Method in brief: as §1
# [5] = target: Fuc(a1-3)[Gal(b1-4)]GlcNAc6S
# Method in brief: as §1
# [6] = target: Fuc(a1-3)[Gal3S(b1-4)]GlcNAc
# Method in brief: as §1
# [7] = target: Gal(a1-3)Gal(b1-4)[Fuc(a1-3)]GlcNAc(b1-2)Man(a1-3)[Gal(a1-3)Gal(b1-4)[Fuc(a1-3)]GlcNAc(b1-2)Man(a1-6)]Man(b1-4)GlcNAc(b1-4)GlcNAc
# Method in brief: as §1
# [8] = target: Gal(b1-3)GalNAc(b1-4)Gal(b1-4)Glc
# Method in brief: as §1
# [9] = target: Gal(b1-4)GlcNAc(b1-3)Gal(b1-4)Glc
# Method in brief: as §1
# [10] = target: Gal3S(b1-4)[Fuc(a1-3)]Glc6S
# Method in brief: as §1
# [11] = target: Gal3S4S(b1-4)GlcNAc
# Method in brief: as §1
# [12] = target: Gal3S6S(b1-4)GlcNAc6S
# Method in brief: as §1
# [13] = target: Gal4S6S(b1-4)GlcNAc
# Method in brief: as §1
# [14] = target: Gal6S(b1-4)Glc6S
# Method in brief: as §1
# [15] = target: Gal6S(b1-4)GlcNAc
# Method in brief: as §1
# [16] = target: Gal6S(b1-4)GlcNAc6S
# Method in brief: as §1
# [17] = target: GalNAc(b1-3)GalNAc
# Method in brief: as §1
# [18] = target: GlcNAc(a1-4)Gal(b1-4)GlcNAc(b1-3)Gal(b1-4)[Fuc(a1-3)]GlcNAc(b1-3)Gal(b1-4)[Fuc(a1-3)]GlcNAc
# Method in brief: as §1
# [19] = target: GlcNAc(a1-6)Gal(b1-4)GlcNAc
# Method in brief: as §1
# [20] = target: GlcNAc(b1-3)Gal(b1-4)Glc
# Method in brief: as §1
# [21] = target: GlcNAc(b1-4)[GlcNAc(b1-6)]GalNAc
# Method in brief: as §1
# [22] = target: Man(a1-3)[Man(a1-6)]Man(a1-6)[Man(a1-3)]Man
# Method in brief: as §1
# [23] = target: Neu5Ac(a2-3)Gal(b1-4)[Fuc(a1-3)]GlcNAc(b1-3)GalNAc
# Method in brief: as §1
# [24] = target: Neu5Ac(a2-3)[GalNAc(b1-4)]Gal(b1-4)Glc
# Method in brief: as §1
# [25] = target: Neu5Ac(a2-6)Gal(b1-4)GlcNAc
# Method in brief: as §1
# [26] = target: Neu5Ac(a2-6)Gal(b1-4)GlcNAc(b1-2)Man(a1-6)Man(b1-4)GlcNAc(b1-4)GlcNAc
# Method in brief: as §1
# [27] = target: Fuc(a1-2)[GalNAc(a1-3)]Gal(b1-4)GlcNAc
# Method in brief: as §1
# [28] = target: Fuc(a1-3)GlcNAc
# Method in brief: as §1
# [29] = target: Fuc(a1-3)[Gal(b1-4)]GlcNAc(b1-2)Man(a1-3)[Fuc(a1-3)[Gal(b1-4)]GlcNAc(b1-2)Man(a1-6)]Man(b1-4)GlcNAc(b1-4)GlcNAc
# Method in brief: as §1
# [30] = target: Fuc(a1-3)[Gal(b1-4)]GlcNAc(b1-4)Gal(b1-4)[Fuc(a1-3)]GlcNAc
# Method in brief: as §1
# [31] = target: Gal(a1-3)[Gal(a1-4)]Gal(b1-4)GlcNAc
# Method in brief: as §1
# [32] = target: Gal(b1-2)Gal
# Method in brief: as §1
# [33] = target: Gal(b1-3)GlcNAc(b1-3)Gal(b1-4)Glc
# Method in brief: as §1
# [34] = target: Gal(b1-3)[Fuc(a1-4)]GlcNAc(b1-2)Man(a1-3)[Gal(b1-3)[Fuc(a1-4)]GlcNAc(b1-2)Man(a1-6)]Man(b1-4)GlcNAc(b1-4)[Fuc(a1-6)]GlcNAc
# Method in brief: as §1
# [35] = target: Gal(b1-3)[Neu5Ac(a2-6)]GalNAc
# Method in brief: as §1
# [36] = target: Gal(b1-4)GalNAc(b1-3)[Fuc(a1-2)]Gal(b1-4)GlcNAc
# Method in brief: as §1
# [37] = target: Gal3S(b1-3)GlcNAc
# Method in brief: as §1
# [38] = target: GlcNAc(a1-4)Gal(b1-3)GlcNAc
# Method in brief: as §1
# [39] = target: GlcNAc(a1-4)Gal(b1-4)GlcNAc(b1-3)Gal(b1-4)GlcNAc(b1-3)Gal(b1-4)GlcNAc
# Method in brief: as §1
# [40] = target: GlcNAc(b1-3)[GlcNAc(b1-6)]Gal(b1-4)GlcNAc
# Method in brief: as §1
# [41] = target: GlcNAc(b1-4)GlcNAc(b1-4)GlcNAc(b1-4)GlcNAc(b1-4)GlcNAc
# Method in brief: as §1
# [42] = target: Man(a1-2)Man(a1-2)Man(a1-3)Man
# Method in brief: as §1
# [43] = target: Man(a1-2)Man(a1-3)[Man(a1-2)Man(a1-6)]Man
# Method in brief: as §1
# [44] = target: Man(a1-2)Man(a1-3)[Man(a1-2)Man(a1-6)]Man(a1-6)[Man(a1-2)Man(a1-2)Man(a1-3)]Man
# Method in brief: as §1
# [45] = target: Man(a1-2)Man(a1-3)[Man(a1-2)Man(a1-6)]Man(a1-6)[Man(a1-2)Man(a1-2)Man(a1-3)]Man(b1-4)GlcNAc(b1-4)GlcNAc
# Method in brief: as §1
# [46] = target: Man(a1-3)[Man(a1-6)]Man(a1-6)[Man(a1-2)Man(a1-3)]Man(b1-4)GlcNAc(b1-4)GlcNAc
# Method in brief: as §1
# [47] = target: Man(a1-3)[Man(a1-6)]Man(a1-6)[Man(a1-3)]Man(b1-4)GlcNAc(b1-4)GlcNAc
# Method in brief: as §1
# [48] = target: Neu5Ac(a2-3)Gal(b1-4)GlcNAc
# Method in brief: as §1
# [49] = target: Neu5Ac(a2-3)Gal(b1-4)GlcNAc6S
# Method in brief: as §1
# [50] = target: Neu5Ac(a2-3)Gal(b1-4)[Fuc(a1-3)]GlcNAc
# Method in brief: as §1
# [51] = target: Neu5Ac(a2-3)Gal(b1-4)[Fuc(a1-3)]GlcNAc(b1-6)[Gal(b1-3)]GalNAc
# Method in brief: as §1
# [52] = target: Neu5Ac(a2-3)[GalNAc(b1-4)]Gal(b1-4)GlcNAc
# Method in brief: as §1
# [53] = target: Neu5Ac(a2-6)Gal(b1-4)GlcNAc(b1-2)Man(a1-3)[GlcNAc(b1-2)Man(b1-4)GlcNAc(b1-2)Man(a1-6)]Man(b1-4)GlcNAc(b1-4)GlcNAc
# Method in brief: as §1
binder,measurement,setting,value
B1,glycan array binding signal (z-score),[1],2.08
same,glycan array binding signal (z-score),[2],-0.404
same,glycan array binding signal (z-score),[3],0.21
same,glycan array binding signal (z-score),[4],-0.662
same,glycan array binding signal (z-score),[5],0.633
same,glycan array binding signal (z-score),[6],-0.461
same,glycan array binding signal (z-score),[7],-0.298
same,glycan array binding signal (z-score),[8],-0.181
same,glycan array binding signal (z-score),[9],-0.032
same,glycan array binding signal (z-score),[10],4.36
same,glycan array binding signal (z-score),[11],6.14
same,glycan array binding signal (z-score),[12],4.5
same,glycan array binding signal (z-score),[13],4.54
same,glycan array binding signal (z-score),[14],4.11
same,glycan array binding signal (z-score),[15],-0.117
same,glycan array binding signal (z-score),[16],2.28
same,glycan array binding signal (z-score),[17],-0.683
same,glycan array binding signal (z-score),[18],5.17
same,glycan array binding signal (z-score),[19],-0.835
same,glycan array binding signal (z-score),[20],-0.721
same,glycan array binding signal (z-score),[21],-0.771
same,glycan array binding signal (z-score),[22],0.061
same,glycan array binding signal (z-score),[23],4.64
same,glycan array binding signal (z-score),[24],-0.213
same,glycan array binding signal (z-score),[25],-0.266
same,glycan array binding signal (z-score),[26],-0.465
B2,glycan array binding signal (z-score),[1],0.148
same,glycan array binding signal (z-score),[27],-0.137
same,glycan array binding signal (z-score),[28],0.009
same,glycan array binding signal (z-score),[29],-0.157
same,glycan array binding signal (z-score),[30],0.044
same,glycan array binding signal (z-score),[31],-0.15
same,glycan array binding signal (z-score),[32],-0.033
same,glycan array binding signal (z-score),[33],-0.172
same,glycan array binding signal (z-score),[34],5.73
same,glycan array binding signal (z-score),[35],-0.216
same,glycan array binding signal (z-score),[36],-0.176
same,glycan array binding signal (z-score),[37],-0.026
same,glycan array binding signal (z-score),[38],0.018
same,glycan array binding signal (z-score),[39],-0.272
same,glycan array binding signal (z-score),[18],1.73
same,glycan array binding signal (z-score),[19],-0.105
same,glycan array binding signal (z-score),[40],-0.336
same,glycan array binding signal (z-score),[41],-0.267
same,glycan array binding signal (z-score),[42],7.92
same,glycan array binding signal (z-score),[43],3.37
same,glycan array binding signal (z-score),[44],7.69
same,glycan array binding signal (z-score),[45],4.83
same,glycan array binding signal (z-score),[46],11.8
same,glycan array binding signal (z-score),[47],0.127
same,glycan array binding signal (z-score),[48],-0.217
same,glycan array binding signal (z-score),[49],-0.127
same,glycan array binding signal (z-score),[50],-0.257
same,glycan array binding signal (z-score),[51],-0.407
same,glycan array binding signal (z-score),[52],-0.085
same,glycan array binding signal (z-score),[53],-0.249
